# Source: PubChem BioAssay (EPA / NIEHS)
# Where “and” joins values, the source holds several entries; their conditions need not be identical. Equal values may be shown once. Results filed as inconclusive are left out. The source holds several records for some structures; these can differ, active in one and inactive in another. Calls of active or inactive are those of the source. Rule for the calls, unless noted: active = hit-call score of the fitted dose curve at least 0.9, where 1 is the maximum; inconclusive = response in the unintended direction; inactive = score below 0.9.
# How the values were obtained:
# [1] = BSK_3C_VCAM1: BioMAP Diversity Plus: 3C Assay for Vascular cell adhesion molecule 1 (VCAM1) Biomarker Activity (AID 2282999; active = hit-call score of the fitted dose curve at least 0.9, where 1 is the maximum; inactive = score below 0.9); details: BioMAP 3C HUVEC, VCAM1 ELISA, cytokine-stimulated; actives raise or lower the signal
# How it was run: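 Human umbilical vein endothelial cells (3C system), biomarker read by ELISA 24 h after dosing; bidirectional fit against DMSO baseline. Cytotoxicity tracked by SRB total-protein staining in parallel cultures at biomarker time.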
# [2] = BSK_4H_Eotaxin3: BioMAP Diversity Plus: 4H Assay for Eotaxin 3 Biomarker Activity (AID 2283000; active = hit-call score of the fitted dose curve at least 0.9, where 1 is the maximum; inactive = score below 0.9;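 for outcome: CCL26 protein level quantified by ELISA in parallel with SRB cytotoxicity check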); details: primary human endothelial cells (HUVEC); actives raise or lower the signal
# How it was run: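 Eotaxin-3 (CCL26) levels were measured by ELISA in HUVEC primary cultures 24 h post-dosing. Gain or loss of signal was fitted in both directions, with DMSO serving as baseline and negative control.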
# [3] = biological target: human Peroxisome Proliferator-activated Receptor alpha (PPARa), PPARA (gene 5465) (UniProt Q07869); assay: ATG_PPARa_TRANS: Attagene TRANS-FACTORIAL HepG2 Assay for human Peroxisome Proliferator-activated Receptor alpha (PPARa) (AID 2283001);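 for AC50: potency for gain of reporter signal over DMSO so agonist or activator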
# How it was run: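 HepG2 cells transiently transfected with multiplexed GAL4-UAS reporters driven by exogenous chimeric NR-Gal4 proteins; reporter mRNA measured after 24 h dosing. Read-out by RT-PCR, 6-FAM labelling, HpaI digestion and capillary electrophoresis; gain of signal versus DMSO.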
# [4] = read-out: Intercellular Adhesion Molecule 1 (ICAM1), ICAM1 (gene 3383); assay: BSK_3C_ICAM1: BioMAP Diversity Plus: 3C Assay for Intercellular Adhesion Molecule 1 (ICAM1) Biomarker Activity (AID 2283003; active = hit-call score of the fitted dose curve at least 0.9, where 1 is the maximum; inactive = score below 0.9); details: primary human endothelial cells (HUVEC); actives raise or lower the signal
# How it was run: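 HUVEC primary cells stimulated under 3C conditions; ICAM1 measured by ELISA 24 h after compound dosing. Curves fitted bidirectionally against the DMSO baseline. Overt cytotoxicity checked by SRB staining of parallel cultures.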
# [5] = biological target: Retinoic acid receptor alpha (Homo sapiens) (UniProt P10276); assay: ATG_RARa_TRANS: Attagene TRANS-FACTORIAL HepG2 Assay for human Retinoic Acid Receptor alpha (RARa) (AID 2283005)
# How it was run: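 HepG2 transiently transfected with multiplex GAL4-UAS reporter units including a human RARa–GAL4 chimera; 24 h compound exposure. Reporter mRNA quantified by RT-PCR, 6-FAM labeling and capillary electrophoresis; gain of signal versus DMSO.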
# [6] = BSK_3C_Proliferation: Cell Proliferation Assessment in the BioMAP Diversity Plus: 3C Assay (AID 2283006; active = hit-call score of the fitted dose curve at least 0.9, where 1 is the maximum; inactive = score below 0.9;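 for AC50: potency may reflect either rise or fall in cell number versus DMSO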); details: primary human endothelial cells (HUVEC)
# How it was run: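 Subconfluent HUVEC (3C system) cultured with chemical; relative cell number read at 48 h by sulforhodamine B total-protein staining (0.1% SRB after 10% TCA fixation, 560 nm). Bidirectional fit relative to DMSO.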
# [7] = biological target: Peroxisome proliferator-activated receptor gamma (Homo sapiens) (UniProt P37231); assay: ATG_PPARg_TRANS: Attagene TRANS-FACTORIAL HepG2 Assay for human Peroxisome Proliferator-activated Receptor-gamma (PPARg) (AID 2283007)
# How it was run: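 Human hepatoma HepG2, transient MRTU transfection, 24 h treatment. mRNA reporter signal by RT-PCR plus capillary electrophoresis, fluorescence detection; fitted for increase over DMSO negative control.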
# [8] = biological target: Nuclear receptor subfamily 1 group I member 2 (Homo sapiens) (UniProt O75469); assay: ATG_PXR_TRANS: Attagene TRANS-FACTORIAL HepG2 Assay for human Pregnane X Receptor (PXR) (AID 2283008)
# How it was run: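 HepG2 cells transiently transfected with multiple reporter units, here a PXR-GAL4 chimera driving a GAL4-UAS reporter; 24 h compound exposure. Reporter mRNA measured by RT-PCR, FAM labelling and capillary electrophoresis; gain of signal fitted against DMSO baseline.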
# [9] = biological target: human Peroxisome Proliferator-activated Receptor delta (PPARd), PPARD (gene 5467) (UniProt Q03181); assay: ATG_PPARd_TRANS: Attagene TRANS-FACTORIAL HepG2 Assay for human Peroxisome Proliferator-activated Receptor delta (PPARd) (AID 2283002)
# How it was run: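 HepG2 cells transiently transfected with GAL4-UAS multiplexed reporter units driven by exogenous chimeric NR-GAL4 proteins; 24 h compound exposure. Reporter mRNA measured by RT-PCR, 6-FAM primer extension, HpaI digestion and capillary electrophoresis; gain of signal fitted relative to DMSO.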
# [10] = biological target: human Retinoic Acid Receptor beta (RARb), RARB (gene 5915) (UniProt P10826); assay: ATG_RARb_TRANS: Attagene TRANS-FACTORIAL HepG2 Assay for human Retinoic Acid Receptor beta (AID 2283004)
# How it was run: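 HepG2 cells were transiently transfected with GAL4-UAS reporter units that report activity of exogenous chimeric NR-Gal4 proteins, then exposed to compound for 24 h. Reporter mRNA was quantified by RT-PCR with capillary electrophoresis fluorescence, as gain of signal over DMSO.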
# Peroxisome proliferator-activated receptor gamma (Homo sapiens), sequence (P37231 whole entry, looked up): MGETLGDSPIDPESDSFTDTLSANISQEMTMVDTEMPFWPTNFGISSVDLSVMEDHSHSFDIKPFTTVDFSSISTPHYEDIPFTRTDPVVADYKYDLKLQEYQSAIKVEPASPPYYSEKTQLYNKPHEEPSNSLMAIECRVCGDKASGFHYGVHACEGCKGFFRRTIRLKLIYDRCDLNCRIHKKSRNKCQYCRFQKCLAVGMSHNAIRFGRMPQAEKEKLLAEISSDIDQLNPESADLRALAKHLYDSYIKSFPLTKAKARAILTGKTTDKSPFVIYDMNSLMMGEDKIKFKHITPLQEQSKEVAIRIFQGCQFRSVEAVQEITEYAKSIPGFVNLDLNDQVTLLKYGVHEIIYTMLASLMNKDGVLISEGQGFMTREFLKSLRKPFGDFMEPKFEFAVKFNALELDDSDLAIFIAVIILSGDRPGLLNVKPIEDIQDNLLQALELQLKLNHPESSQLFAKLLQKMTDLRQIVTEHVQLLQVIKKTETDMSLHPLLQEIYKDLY
# human Peroxisome Proliferator-activated Receptor alpha (PPARa), PPARA (gene 5465), sequence (Q07869 whole entry, looked up, the tested form may be a part): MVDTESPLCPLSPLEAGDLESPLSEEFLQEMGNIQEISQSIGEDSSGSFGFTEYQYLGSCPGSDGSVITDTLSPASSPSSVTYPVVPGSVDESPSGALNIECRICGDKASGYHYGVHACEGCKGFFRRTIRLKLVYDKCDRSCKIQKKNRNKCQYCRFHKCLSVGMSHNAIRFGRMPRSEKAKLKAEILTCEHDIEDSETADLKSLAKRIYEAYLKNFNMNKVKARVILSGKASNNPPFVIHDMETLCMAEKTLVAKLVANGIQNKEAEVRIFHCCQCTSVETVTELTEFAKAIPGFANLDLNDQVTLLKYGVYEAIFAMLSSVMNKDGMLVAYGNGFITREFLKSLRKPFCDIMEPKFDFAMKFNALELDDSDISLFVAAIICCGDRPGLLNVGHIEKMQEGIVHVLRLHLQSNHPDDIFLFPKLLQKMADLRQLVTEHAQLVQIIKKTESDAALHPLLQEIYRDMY
# Retinoic acid receptor alpha (Homo sapiens), sequence (P10276 whole entry, looked up, the tested form may be a part): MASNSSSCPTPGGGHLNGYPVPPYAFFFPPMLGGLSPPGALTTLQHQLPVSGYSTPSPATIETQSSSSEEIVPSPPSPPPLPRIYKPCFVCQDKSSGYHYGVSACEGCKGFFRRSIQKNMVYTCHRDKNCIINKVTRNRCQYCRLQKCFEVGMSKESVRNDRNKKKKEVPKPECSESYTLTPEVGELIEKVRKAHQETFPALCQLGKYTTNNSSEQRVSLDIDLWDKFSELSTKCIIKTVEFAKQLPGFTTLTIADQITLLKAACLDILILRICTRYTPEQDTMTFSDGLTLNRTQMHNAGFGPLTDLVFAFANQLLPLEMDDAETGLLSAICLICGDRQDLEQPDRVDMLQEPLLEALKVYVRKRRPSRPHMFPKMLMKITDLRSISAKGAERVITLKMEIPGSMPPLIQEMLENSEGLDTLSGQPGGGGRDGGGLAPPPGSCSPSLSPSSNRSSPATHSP
# human Retinoic Acid Receptor beta (RARb), RARB (gene 5915), sequence (P10826 whole entry, looked up, the tested form may be a part): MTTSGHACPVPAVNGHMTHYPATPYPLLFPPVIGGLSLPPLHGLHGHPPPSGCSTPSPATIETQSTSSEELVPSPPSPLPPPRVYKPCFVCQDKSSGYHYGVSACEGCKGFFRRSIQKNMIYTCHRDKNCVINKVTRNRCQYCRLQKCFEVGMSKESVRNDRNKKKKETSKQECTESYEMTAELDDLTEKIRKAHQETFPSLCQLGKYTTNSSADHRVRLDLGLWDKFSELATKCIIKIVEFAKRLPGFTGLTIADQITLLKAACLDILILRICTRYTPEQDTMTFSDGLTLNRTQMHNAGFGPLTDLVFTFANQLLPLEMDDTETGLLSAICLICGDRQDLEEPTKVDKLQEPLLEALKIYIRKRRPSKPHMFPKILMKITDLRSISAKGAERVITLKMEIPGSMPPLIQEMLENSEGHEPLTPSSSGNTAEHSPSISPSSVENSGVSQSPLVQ
# Nuclear receptor subfamily 1 group I member 2 (Homo sapiens), sequence (O75469 whole entry, looked up, the tested form may be a part): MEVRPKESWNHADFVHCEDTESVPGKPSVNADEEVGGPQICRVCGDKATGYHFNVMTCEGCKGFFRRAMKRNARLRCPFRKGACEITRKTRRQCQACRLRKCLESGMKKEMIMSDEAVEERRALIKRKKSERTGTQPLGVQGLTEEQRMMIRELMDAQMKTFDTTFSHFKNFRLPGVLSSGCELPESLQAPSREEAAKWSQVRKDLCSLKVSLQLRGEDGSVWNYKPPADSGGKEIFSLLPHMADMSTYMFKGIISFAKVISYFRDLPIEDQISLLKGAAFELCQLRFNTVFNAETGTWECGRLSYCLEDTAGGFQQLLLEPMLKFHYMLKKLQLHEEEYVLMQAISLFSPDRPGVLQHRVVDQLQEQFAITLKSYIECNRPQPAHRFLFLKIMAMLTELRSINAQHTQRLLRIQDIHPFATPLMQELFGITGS
# human Peroxisome Proliferator-activated Receptor delta (PPARd), PPARD (gene 5467), sequence (Q03181 whole entry, looked up, the tested form may be a part): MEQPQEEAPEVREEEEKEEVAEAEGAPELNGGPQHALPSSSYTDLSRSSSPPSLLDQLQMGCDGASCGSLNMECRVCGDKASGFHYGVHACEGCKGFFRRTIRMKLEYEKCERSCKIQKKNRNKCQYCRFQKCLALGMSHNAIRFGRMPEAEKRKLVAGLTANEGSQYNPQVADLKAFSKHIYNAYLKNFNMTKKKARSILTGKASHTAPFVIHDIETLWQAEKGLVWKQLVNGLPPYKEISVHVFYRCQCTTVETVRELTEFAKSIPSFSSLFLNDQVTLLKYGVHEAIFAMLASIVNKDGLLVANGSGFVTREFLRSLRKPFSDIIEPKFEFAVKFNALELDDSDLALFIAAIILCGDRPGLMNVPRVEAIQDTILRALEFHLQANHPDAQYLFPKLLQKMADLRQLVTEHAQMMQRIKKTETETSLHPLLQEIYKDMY
smiles,measurement,setting,value
Oc1c(Cl)c(Cl)c(Cl)c(Cl)c1Cl,AC50,[1],10.2 µM (active) and 32.3 µM (active)
same,AC50,[2],17 µM (active) and 9.54 µM (active)
same,outcome,[3],inactive
same,AC50,[4],33.7 µM (active)
same,outcome,[4],inactive
same,outcome,[5],inactive
same,AC50,[6],15.4 µM (active) and 14.7 µM (active)
same,AC50,[7],4.28 µM (active) and 2.53 µM (active) and 7.91 µM (active)
same,AC50,[8],13.8 µM (active) and 3.3 µM (active)
same,outcome,[8],inactive
Cc1cc2c3c(c1)C(c1ccccc1)=N[C@@H](NC(=O)c1ccncc1)C(=O)N3CC2,outcome,[1],inactive
same,outcome,[2],inactive
same,outcome,[3],inactive
same,outcome,[9],inactive
same,outcome,[4],inactive
same,outcome,[10],inactive
same,outcome,[6],inactive
same,AC50,[7],1.71 µM (active)
same,AC50,[8],2.54 µM (active)
Cc1ccccc1[N+](=O)[O-],outcome,[1],inactive
same,outcome,[2],inactive
same,outcome,[3],inactive
same,outcome,[4],inactive
same,outcome,[6],inactive
Cc1ccccc1O,outcome,[1],inactive
same,outcome,[2],inactive
same,outcome,[3],inactive
same,outcome,[4],inactive
same,outcome,[5],inactive
same,outcome,[6],inactive
same,outcome,[8],inactive
CCNc1nc(NC(C)C)nc(SC)n1,outcome,[1],inactive
same,outcome,[2],inactive
same,outcome,[3],inactive
same,outcome,[9],inactive
same,outcome,[4],inactive
same,outcome,[6],inactive
same,outcome,[7],inactive
same,outcome,[8],inactive
CCCCCCCCOC(=O)c1ccccc1C(=O)OCCCCCCCC,outcome,[1],inactive
same,AC50,[2],14 µM (active)
same,outcome,[3],inactive
same,outcome,[4],inactive
same,outcome,[5],inactive
same,outcome,[6],inactive
same,AC50,[7],38.4 µM (active)
same,outcome,[8],inactive
O=C(O)C(F)(F)C(F)(F)C(F)(F)C(F)(F)C(F)(F)C(F)(F)C(F)(F)C(F)(F)C(F)(F)F,AC50,[1],56.8 µM (active) and 53.1 µM (active)
same,outcome,[1],inactive
same,AC50,[2],29.9 µM (active) and 49.3 µM (active) and 51.1 µM (active)
same,AC50,[3],33.4 µM (active) and 24.7 µM (active) and 23.9 µM (active)
same,outcome,[9],inactive
same,AC50,[4],46.5 µM (active) and 58.4 µM (active)
same,outcome,[4],inactive
same,outcome,[10],inactive
same,outcome,[5],inactive
same,AC50,[6],36.3 µM (active) and 46.6 µM (active) and 45.4 µM (active)
same,AC50,[7],52.1 µM (active) and 12.9 µM (active)
same,AC50,[8],45.7 µM (active) and 60.9 µM (active)
same,outcome,[8],inactive
ClC(Cl)=C(c1ccc(Cl)cc1)c1ccc(Cl)cc1,AC50,[1],31.3 µM (active)
same,AC50,[2],31.2 µM (active)
same,AC50,[3],26.2 µM (active)
same,outcome,[3],inactive
same,outcome,[9],inactive
same,AC50,[4],34 µM (active)
same,outcome,[7],inactive
same,AC50,[8],6.11 µM (active) [middle of 4 runs]
Cc1cc(-c2ccc(N)c(C)c2)ccc1N,outcome,[1],inactive
same,outcome,[2],inactive
same,outcome,[3],inactive
same,outcome,[4],inactive
same,outcome,[10],inactive
same,outcome,[5],inactive
same,outcome,[6],inactive
same,AC50,[7],100 µM (active)
same,outcome,[7],inactive
same,outcome,[8],inactive
O=NN(c1ccccc1)c1ccccc1,outcome,[1],inactive
same,outcome,[2],inactive
same,outcome,[3],inactive
same,outcome,[9],inactive
same,outcome,[4],inactive
same,AC50,[6],6.14 µM (active)
same,outcome,[7],inactive
same,AC50,[8],29.9 µM (active)
COS(=O)(=O)OC,outcome,[1],inactive
same,outcome,[2],inactive
same,outcome,[3],inactive
same,outcome,[9],inactive
same,outcome,[4],inactive
same,outcome,[6],inactive
CCC(C)c1cc([N+](=O)[O-])cc([N+](=O)[O-])c1O (configuration not stated),AC50,[1],8.86 µM (active)
same,AC50,[2],11.3 µM (active)
same,AC50,[3],49.6 µM (active)
same,outcome,[9],inactive
same,outcome,[4],inactive
same,outcome,[5],inactive
same,AC50,[6],8.95 µM (active)
same,AC50,[7],17.3 µM (active)
same,AC50,[8],26.9 µM (active)
Cc1ccc(O)c(C)c1,outcome,[1],inactive
same,outcome,[2],inactive
same,outcome,[3],inactive
same,outcome,[9],inactive
same,outcome,[4],inactive
same,outcome,[10],inactive
same,outcome,[6],inactive
same,outcome,[7],inactive
Cc1cc(O)ccc1Cl,outcome,[1],inactive
same,outcome,[2],inactive
same,outcome,[3],inactive
same,outcome,[9],inactive
same,outcome,[4],inactive
same,outcome,[10],inactive
same,outcome,[6],inactive
same,outcome,[7],inactive
same,outcome,[8],inactive
O=C(O)C(F)(F)C(F)(F)C(F)(F)C(F)(F)C(F)(F)F,outcome,[1],inactive
same,outcome,[2],inactive
same,AC50,[3],36.7 µM (active) and 70.9 µM (active)
same,outcome,[9],inactive
same,outcome,[4],inactive
same,outcome,[5],inactive
same,outcome,[6],inactive
same,outcome,[7],inactive
same,outcome,[8],inactive
